Data: ChEMBL document CHEMBL1961873, “Compounds: GSK PKIS; Assays: Nanosyn kinase panel” (2012)

The molecules below were run against Tyrosine-protein kinase JAK2 (Homo sapiens) (UniProt O60674). Conditions: at 1 µM.
Chain of Tyrosine-protein kinase JAK2 (Homo sapiens) (O60674 whole entry): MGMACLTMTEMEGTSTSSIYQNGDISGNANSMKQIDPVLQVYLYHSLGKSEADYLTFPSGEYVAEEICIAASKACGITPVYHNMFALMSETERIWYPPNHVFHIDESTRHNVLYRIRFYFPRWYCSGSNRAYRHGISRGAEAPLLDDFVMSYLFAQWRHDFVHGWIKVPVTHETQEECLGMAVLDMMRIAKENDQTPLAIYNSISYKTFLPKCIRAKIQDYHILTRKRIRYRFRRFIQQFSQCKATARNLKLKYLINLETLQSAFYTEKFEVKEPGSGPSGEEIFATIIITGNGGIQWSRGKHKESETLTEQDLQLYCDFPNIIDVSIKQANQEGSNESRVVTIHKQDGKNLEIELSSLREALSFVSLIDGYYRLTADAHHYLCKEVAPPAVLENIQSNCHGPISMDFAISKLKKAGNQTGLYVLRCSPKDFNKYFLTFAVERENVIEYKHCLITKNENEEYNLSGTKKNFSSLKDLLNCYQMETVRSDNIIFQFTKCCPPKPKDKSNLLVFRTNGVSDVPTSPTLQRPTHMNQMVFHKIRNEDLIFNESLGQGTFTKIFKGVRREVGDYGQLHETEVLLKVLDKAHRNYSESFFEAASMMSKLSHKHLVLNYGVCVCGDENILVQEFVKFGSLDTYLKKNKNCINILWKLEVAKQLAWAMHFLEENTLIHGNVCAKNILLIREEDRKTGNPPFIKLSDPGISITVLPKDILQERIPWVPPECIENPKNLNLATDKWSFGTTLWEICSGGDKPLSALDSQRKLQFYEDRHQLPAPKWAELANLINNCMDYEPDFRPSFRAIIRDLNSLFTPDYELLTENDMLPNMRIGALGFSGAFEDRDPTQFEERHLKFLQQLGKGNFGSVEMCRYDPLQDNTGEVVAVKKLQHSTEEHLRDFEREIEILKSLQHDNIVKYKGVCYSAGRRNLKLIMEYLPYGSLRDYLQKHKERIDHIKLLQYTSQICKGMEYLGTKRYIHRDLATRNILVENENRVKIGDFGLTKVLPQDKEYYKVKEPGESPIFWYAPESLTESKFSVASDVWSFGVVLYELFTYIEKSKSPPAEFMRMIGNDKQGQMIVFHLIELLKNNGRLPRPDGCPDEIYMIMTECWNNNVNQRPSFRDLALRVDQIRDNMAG
In the case of `COc1ccc(-c2cc(-c3c[nH]nc3-c3ccccn3)ccn2)cc1`, the inhibition is reported as 4.19%. With `CCCN(CCS(C)(=O)=O)Cc1ccc(-c2ccc3ncnc(Nc4ccc(OCc5cccc(F)c5)c(Cl)c4)c3c2)o1` the inhibition was 3.22%. `FC(F)(F)c1cccc(-c2nn3ncccc3c2-c2ccnc(Nc3ccc4c(c3)OCCO4)n2)c1` gave an inhibition of 1.37%. `CCNC(=O)O[C@H]1CN[C@H](C#Cc2cc3ncnc(Nc4ccc(OCc5cccc(F)c5)c(Cl)c4)c3s2)C1` showed an inhibition of 2.64%. `COC(=O)Nc1nc2ccc(S(=O)(=O)c3ccc(NC(=O)Nc4cc(C(F)(F)F)ccc4F)cc3)cc2[nH]1` showed an inhibition of 1.9%. `CC(=O)Nc1cccc(C#Cc2cncnc2Nc2ccc(OCc3cccc(F)c3)c(Cl)c2)c1` gave an inhibition of 6.59%. In the case of `CCOc1ccc2c(-c3ccnc(Nc4cccc(C(F)(F)F)c4)n3)cnn2n1`, the inhibition is reported as 0.53%. In the case of `CC(=O)NCc1cccc(C#Cc2cncnc2Nc2ccc(OCc3cccc(F)c3)c(Cl)c2)c1`, the inhibition is reported as -3%. With `Cc1cccc2c1NC(=O)/C2=N\Nc1ccc(S(N)(=O)=O)cc1` the inhibition was 4%. With `COc1ccc(-c2nn3ncccc3c2-c2ccnc(Nc3ccc4c(c3)OCCO4)n2)cc1` the inhibition was -0.78%. In the case of `Fc1ccc(-c2cc(-c3c[nH]nc3-c3ccccn3)ccn2)cc1`, the inhibition is reported as 0.86%. Molecule `CCN(CC)S(=O)(=O)c1ccc(OC)c(Nc2ncc(-c3ccccc3)o2)c1` has an inhibition of 1.73%. `COc1cccc(-c2c[nH]c3c(N/N=C/c4ccncc4)ncnc23)c1` gave an inhibition of 15.1%. For `c1ccc(-c2nc3n(c2-c2ccc4c(c2)OCO4)CCC3)nc1`, the inhibition was -1.02%. With `COc1cccc(-n2ncc3c(N/N=C/c4ccc(F)cc4)ncnc32)c1` the inhibition was 4.42%. `Nc1ncc(-c2cccc(S(N)(=O)=O)c2)c2scc(-c3ccc(F)c(Cl)c3)c12` showed an inhibition of 1.31%. `Cc1ccc2c(-c3ccnc(Nc4ccccc4)n3)c(-c3ccc(F)cc3)nn2n1` showed an inhibition of 2.93%. Work on `CS(=O)(=O)CCNCc1ccc(-c2ccc3ncnc(Nc4ccc(OCc5ccccc5)c(C(F)(F)F)c4)c3c2)o1` yielded an inhibition of -0.24%. `NC(=O)c1sc(-n2cnc3ccc(C(F)(F)F)cc32)cc1OCc1ccccc1Br` showed an inhibition of 3.26%. `CCn1c(-c2nonc2N)nc2ccccc21` showed an inhibition of 1.39%. In the case of `NS(=O)(=O)c1ccc(Nc2ncc(-c3ccccc3)o2)cc1`, the inhibition is reported as 3.74%. Work on `COc1ccc2[nH]c3c4[nH]c5ccc(OC)cc5c4c4c(c3c2c1)C(=O)NC4=O` yielded an inhibition of -1.31%. `Nc1nc(-c2ccc(F)cc2)c(-c2ccc3ncccc3n2)s1` was tested, and the inhibition was 4.07%. `COc1ccc(CNC(=O)c2ccc(-c3cc(-c4nnc(C)o4)ccc3C)cc2)cc1` was tested, and the inhibition was 1.48%. Molecule `O=C(O[C@H]1CN[C@H](C#Cc2cc3ncnc(Nc4ccc(Cc5ccccc5)cc4)c3s2)C1)N1CCOCC1` has an inhibition of -0.66%. With `N#Cc1c(NC(=O)CN2CCOCC2)sc2c1CCCC2` the inhibition was 3.35%. `Cc1cccc(Nc2ncc(-c3ccccc3)o2)c1` gave an inhibition of 2.63%. Work on `O=C(Nc1n[nH]c2cc(-c3ccc(F)cc3)ccc12)C1CC1` yielded an inhibition of 1.73%. With `COC(=O)c1sc(-n2cnc3cc(OC)c(OC)cc32)cc1OCc1ccccc1C(F)(F)F` the inhibition was 5.28%. `Cc1ccc(O)cc1Nc1ccnc2cc(-c3ccccn3)ccc12` gave an inhibition of 3.62%. With `CCc1nn2ncccc2c1-c1ccnc(NC2CC2)n1` the inhibition was 1.59%. For `CCn1cc(-c2ccnc3[nH]ccc23)c(-c2cccc(NC(=O)Nc3ccc(OCc4ccccc4)cc3)c2)n1`, the inhibition was -1.69%. Work on `COc1cc2c(cc1Nc1nc(Nc3ccsc3C(N)=O)c3cc[nH]c3n1)N(C(=O)CN(C)C)CCC2(C)C` yielded an inhibition of 0.03%.
